# Experimental data from the supplement of paper PMC8728848.
# Only a selection was taken, and the strongest signals are over-represented in it overall.
# B1: Surfactant Protein D (Human); Neck + Carbohydrate Recognition Domain (NCRD) (Homo sapiens) (protein)
# chain: MLLFLLSALVLLTQPLGYLEAEMKTYSHRTMPSACTLVMCSSVESGLPGRDRDGREGPRGEKGDPGLPGAAGQAGMPGQAGPVGPKGDNGSVGEPGPKGDTGPSGPPGPPGVPGPAGREGALGKQGNIGPQGKPGPKGEAGPKGEVGAPGMQGSAGARGLAGPKGERGVPGERGVPGNTGAAGSAGAMGPQGSPGARGPPGLKGDKGIPGDKGAKGESGLPDVASLRQQVEALQGQVQHLQAAFSQYKKVELFPNGQSVGEKIFKTAQFVKPFTEAQLLCTQAGGQLASPRSAAENAALQQLVVAKNEAAFLSMTDSKTEGKFTYPTGESLVYSNWAPGEPNDDGGSEDCVEIYTNGKWNDRACGEKRLVVCEF
# Tests used:
# Assay in all cases: glycan array binding signal (z-score within array); higher = stronger binding
# Conditions in all cases: glycan notation: IUPAC condensed, linker removed; mutation: F335Y
# [1] = biological target: Fuc(a1-2)Gal(b1-3)GalNAc(b1-3)Gal
# In short: (§1)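 Glycan array binding is given as a within-array Z-score, which can be read as non-binding when negative. The arrays, 3228 of them, came from the Consortium for Functional Glycomics database and were retained only where the protein sequence was available. Z-scores were averaged across arrays of the same protein sequence at different concentrations or buffers and across linkers.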
# [2] = biological target: Fuc(a1-2)Gal(b1-3)GalNAc(b1-4)[Neu5Ac(a2-3)]Gal(b1-4)Glc
# In short: as §1
# [3] = biological target: Fuc(a1-3)[Gal(b1-4)]GlcNAc(b1-4)Gal(b1-4)[Fuc(a1-3)]GlcNAc
# In short: as §1
# [4] = biological target: Gal(a1-6)Glc
# In short: as §1
# [5] = biological target: Gal(b1-3)[GlcNAc(b1-6)]GalNAc
# In short: as §1
# [6] = biological target: Gal(b1-4)GlcNAc(b1-3)GalNAc
# In short: as §1
# [7] = biological target: Gal6S(b1-4)Glc6S
# In short: as §1
# [8] = biological target: GlcNAc(b1-2)Gal(b1-3)GalNAc
# In short: as §1
# [9] = biological target: GlcNAc(b1-3)Gal
# In short: as §1
# [10] = biological target: GlcNAc(b1-3)GalNAc
# In short: as §1
# [11] = biological target: GlcNAc(b1-3)Man
# In short: as §1
# [12] = biological target: Man(a1-2)Man(a1-2)Man(a1-6)[Man(a1-3)]Man
# In short: as §1
# [13] = biological target: Man(a1-2)Man(a1-3)[Man(a1-2)Man(a1-6)]Man
# In short: as §1
# [14] = biological target: Man(a1-2)Man(a1-3)[Man(a1-2)Man(a1-6)]Man(a1-6)[Man(a1-2)Man(a1-2)Man(a1-3)]Man
# In short: as §1
# [15] = biological target: Man(a1-2)Man(a1-6)[Man(a1-3)]Man(a1-6)[Man(a1-2)Man(a1-2)Man(a1-3)]Man(b1-4)GlcNAc(b1-4)GlcNAc
# In short: as §1
# [16] = biological target: Man(a1-3)[Man(a1-6)]Man(a1-6)[Man(a1-2)Man(a1-3)]Man(b1-4)GlcNAc(b1-4)GlcNAc
# In short: as §1
# [17] = biological target: Man(a1-3)[Man(a1-6)]Man(a1-6)[Man(a1-3)]Man
# In short: as §1
# [18] = biological target: Neu5Ac(a2-3)Gal(b1-3)GalNAc
# In short: as §1
# [19] = biological target: Neu5Ac(a2-3)Gal(b1-4)GlcNAc(b1-6)[Neu5Ac(a2-3)Gal(b1-3)]GalNAc
# In short: as §1
# [20] = biological target: Neu5Ac(a2-6)Gal(b1-4)GlcNAc(b1-3)Gal(b1-4)[Fuc(a1-3)]GlcNAc(b1-3)Gal(b1-4)[Fuc(a1-3)]GlcNAc
# In short: as §1
binder,measurement,setting,value
B1,glycan array binding signal (z-score),[1],-0.184
same,glycan array binding signal (z-score),[2],-0.189
same,glycan array binding signal (z-score),[3],-0.183
same,glycan array binding signal (z-score),[4],-0.189
same,glycan array binding signal (z-score),[5],-0.185
same,glycan array binding signal (z-score),[6],-0.191
same,glycan array binding signal (z-score),[7],-0.187
same,glycan array binding signal (z-score),[8],-0.189
same,glycan array binding signal (z-score),[9],-0.18
same,glycan array binding signal (z-score),[10],-0.193
same,glycan array binding signal (z-score),[11],-0.187
same,glycan array binding signal (z-score),[12],5.87
same,glycan array binding signal (z-score),[13],7.66
same,glycan array binding signal (z-score),[14],7.37
same,glycan array binding signal (z-score),[15],5.84
same,glycan array binding signal (z-score),[16],7.18
same,glycan array binding signal (z-score),[17],3.93
same,glycan array binding signal (z-score),[18],-0.19
same,glycan array binding signal (z-score),[19],-0.178
same,glycan array binding signal (z-score),[20],-0.122
